Experiments:
p38-delta = settings: concentration: 1 μM, replicates: in singlicate; n = 1
p38-gamma = test system: T1, p38-gamma; settings: concentration: 1 μM, replicates: in singlicate; n = 1
T1 construct: gene MAPK12
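Also: KINOMEscan kinase panel screen.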

| SMILES | %Inh (p38-delta) [%] | %Inh (p38-gamma) [%] |
| --- | --- | --- |
| COc1ccc(-c2coc3ccc(-c4nnc(SCc5cccc(C#N)c5)o4)cc23)cc1 | 16 | 7 |
| Cc1cccc(-c2cc(-c3c[nH]nc3-c3ccccn3)ccn2)c1 [GW679395] | 44 | 12 |
| CCn1c(-c2nonc2N)nc2ccccc21 [SB-693162/GW549034] | 0 | 10 |
| COc1cc(Nc2nccc(N3CCC(NC(=O)C(C)c4ccc(Cl)cc4)C3)n2)cc(OC)c1OC (stereo not drawn) [GSK1379757] | 43 | 1 |
| Cl.c1ccc(Cn2cnc3cc(Nc4ncnc5ccccc45)ccc32)cc1 [GW272142] | 39 | 0 |
| O=C(Nc1n[nH]c2nc(-c3ccccc3)c(Cl)cc12)C1CC1 [SB-734909] | 10 | 27 |
| Nc1nccc2scc(-c3ccc4c(c3)CCN4C(=O)Cc3ccccc3)c12 [GSK2576924] | 19 | 5 |
| Nc1ncnc2c1ncn2-c1cccc2ccccc12 [SKF-97184] | 0 | 0 |
| COc1cc2nccc(Nc3cccc(Oc4ccccc4)c3)c2cc1OC.Cl [GW284543] | 22 | 0 |
| Nc1ncnc2c1ncn2-c1ccc(Cl)cc1 [AH2635] | 32 | 0 |
| O=C(NCc1cccs1)c1cc(C(=O)c2c(Cl)cccc2Cl)c[nH]1 [GW823670] | 0 | 0 |
| COc1cc2ncn(-c3cc(OCc4ccncc4Br)c(C(N)=O)s3)c2cc1OC [GW854278] | 30 | 10 |
| O=C(Nc1n[nH]c2nc(-c3ccccc3)c(Br)cc12)C1CC1 [SB-708998] | 0 | 26 |
| O=c1cc(N2CCOCC2)nc2n(Cc3ccc(F)c(Cl)c3)ccn12 [GSK2297099] | 36 | 0 |
| CCS(=O)c1ccc(-c2coc3ccc(-c4nnc(C)o4)cc23)cc1 (stereo not drawn) | 11 | 0 |
| CC(C)(C)c1ccc(C(=O)Nc2cn3cc(-c4ccccc4)ccc3n2)cc1 | 34 | 8 |
| Nc1nc(-c2ccccc2F)c(-c2ccnc3ccccc23)s1 [GW560459] | 36 | 0 |
| Cc1cccc(-c2nc(Nc3ccc4c(cnn4C)c3)c3ccccc3n2)n1 [GW876731] | 0 | 16 |

| SMILES | %Inh (p38-delta) [%] | %Inh (p38-gamma) [%] |
| --- | --- | --- |
| O=C(Nc1n[nH]c2cc(-c3ccccc3F)ccc12)C1CC1 [SB-733371] | 0 | 19 |
| COc1ccc(-n2cnc3c(N)ncnc32)cc1 [SKF-97236] | 0 | 12 |
| COc1ccc(-c2cc3c(C)nc(N)nc3n([C@H]3CC[C@H](O)CC3)c2=O)cn1 | 0 | 100 |
| Cc1cc(Nc2nc(-c3cccc(C)n3)nc3ccccc23)ccn1 [GW872411] | 0 | 0 |
| CCS(=O)(=O)c1ccc(OC)c(Nc2ncc(-c3ccc(F)cc3)o2)c1.Cl [GW591947] | 43 | 6 |
| COc1cccc(-n2cnc3c(N)ncnc32)c1 [SKF-97416] | 0 | 52 |
| CCC(=O)c1c(-c2ccccc2)c2cc(Cl)ccc2c(=O)n1Cc1cc(S(C)(=O)=O)n(CC(N)=O)n1 | 16 | 7 |
| Cc1nnc(-c2ccc(C)c(-c3ccc(C(=O)O)cc3)c2)o1 [GW608005] | 2 | 0 |
| COc1ccc(Nc2nccc(N3CCC(NS(=O)(=O)c4ccc(NC(C)=O)cc4)C3)n2)cc1 (stereo not drawn) [GSK1379729] | 30 | 17 |
| Nc1nc(N)c2nc(-c3ccccc3)[nH]c2n1 [SKF-12778] | 19 | 0 |
| COC(=O)c1c(-c2ccccc2)c2cc(Br)ccc2c(=O)n1Cc1ccc(NC(=O)CCC(=O)O)cc1 | 28 | 21 |
| CCn1c(-c2ccoc2)nc2cnccc21 [SB-733887] | 25 | 12 |
| O=C(Nc1ccc2c(c1)OCO2)NC1CCN(c2ccnc(NCc3ccc(F)cc3)n2)CC1 [GSK1379859] | 28 | 0 |
| COc1ccc(-c2cc3c(C)nc(N)nc3n([C@H]3CC[C@H](OCCO)CC3)c2=O)cn1 | 13 | 0 |
| CCCC(=O)Nc1n[nH]c2ncc(-c3cccc4ccccc34)cc12 [SB-642057] | 26 | 39 |
| Nc1ncnc2c1ncn2-c1cccc(F)c1 [SKF-97560] | 0 | 48 |
| Cc1nc(N(C)[C@H]2CN(C(=O)CC#N)CC[C@H]2C)c2cc[nH]c2n1 | 0 | 11 |
| C[C@@H]1CC[C@H](C(=O)NC2CCCCC2)CN1c1cc(-c2ccc3c(N)n[nH]c3c2)nc(N)n1 [GSK2291363] | 42 | 45 |
